Test results: ChEMBL document CHEMBL3988442, “University of Dundee, Small-Polar-MMV Screening Library” (2021)
For some of these results: Potency and affinity values are given separately.

How the values were obtained:
Parameters in all cases: scale not given: direction of the effect not stated beside the values
[1] = molecular target: Protein translocase subunit SecA (Escherichia coli (strain K12)) (UniProt P10408); experiment: Assay to Identify E. coli SecA ATPase Inhibitors; assay type: functional; conditions: 30 µM
Sequence of Protein translocase subunit SecA (Escherichia coli (strain K12)) (P10408 whole entry): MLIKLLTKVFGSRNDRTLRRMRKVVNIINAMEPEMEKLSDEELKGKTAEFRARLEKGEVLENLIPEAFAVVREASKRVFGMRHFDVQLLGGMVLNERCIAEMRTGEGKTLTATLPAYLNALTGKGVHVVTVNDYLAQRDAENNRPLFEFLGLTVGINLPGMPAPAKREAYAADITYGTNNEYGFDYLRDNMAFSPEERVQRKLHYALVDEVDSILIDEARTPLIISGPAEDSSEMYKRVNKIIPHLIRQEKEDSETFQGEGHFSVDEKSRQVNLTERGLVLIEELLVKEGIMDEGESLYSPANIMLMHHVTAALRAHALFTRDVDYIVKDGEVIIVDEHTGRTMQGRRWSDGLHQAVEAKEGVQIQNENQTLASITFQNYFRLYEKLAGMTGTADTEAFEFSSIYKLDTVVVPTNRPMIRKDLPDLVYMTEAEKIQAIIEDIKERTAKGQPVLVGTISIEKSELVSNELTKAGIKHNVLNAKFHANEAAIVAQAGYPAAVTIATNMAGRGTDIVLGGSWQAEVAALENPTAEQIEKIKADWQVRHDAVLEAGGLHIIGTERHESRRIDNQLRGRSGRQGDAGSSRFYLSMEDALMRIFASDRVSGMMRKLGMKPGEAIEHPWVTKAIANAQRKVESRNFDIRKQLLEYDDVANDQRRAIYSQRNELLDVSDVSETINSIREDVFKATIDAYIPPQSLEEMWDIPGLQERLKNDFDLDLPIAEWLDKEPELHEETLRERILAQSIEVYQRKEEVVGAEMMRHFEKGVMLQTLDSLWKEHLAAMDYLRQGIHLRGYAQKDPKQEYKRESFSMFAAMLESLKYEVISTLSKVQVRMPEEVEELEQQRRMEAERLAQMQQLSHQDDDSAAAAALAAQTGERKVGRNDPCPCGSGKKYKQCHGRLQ

[2] = molecular target: T1, Ubiquitin-activating enzyme e1, putative (Leishmania donovani (strain BPK282A1)) (UniProt E9BSI1); experiment: Leishmania donovani Ubiquitin Activating Enzyme (LdE1); assay type: functional; conditions: 30 µM
T1 sequence (whole entry): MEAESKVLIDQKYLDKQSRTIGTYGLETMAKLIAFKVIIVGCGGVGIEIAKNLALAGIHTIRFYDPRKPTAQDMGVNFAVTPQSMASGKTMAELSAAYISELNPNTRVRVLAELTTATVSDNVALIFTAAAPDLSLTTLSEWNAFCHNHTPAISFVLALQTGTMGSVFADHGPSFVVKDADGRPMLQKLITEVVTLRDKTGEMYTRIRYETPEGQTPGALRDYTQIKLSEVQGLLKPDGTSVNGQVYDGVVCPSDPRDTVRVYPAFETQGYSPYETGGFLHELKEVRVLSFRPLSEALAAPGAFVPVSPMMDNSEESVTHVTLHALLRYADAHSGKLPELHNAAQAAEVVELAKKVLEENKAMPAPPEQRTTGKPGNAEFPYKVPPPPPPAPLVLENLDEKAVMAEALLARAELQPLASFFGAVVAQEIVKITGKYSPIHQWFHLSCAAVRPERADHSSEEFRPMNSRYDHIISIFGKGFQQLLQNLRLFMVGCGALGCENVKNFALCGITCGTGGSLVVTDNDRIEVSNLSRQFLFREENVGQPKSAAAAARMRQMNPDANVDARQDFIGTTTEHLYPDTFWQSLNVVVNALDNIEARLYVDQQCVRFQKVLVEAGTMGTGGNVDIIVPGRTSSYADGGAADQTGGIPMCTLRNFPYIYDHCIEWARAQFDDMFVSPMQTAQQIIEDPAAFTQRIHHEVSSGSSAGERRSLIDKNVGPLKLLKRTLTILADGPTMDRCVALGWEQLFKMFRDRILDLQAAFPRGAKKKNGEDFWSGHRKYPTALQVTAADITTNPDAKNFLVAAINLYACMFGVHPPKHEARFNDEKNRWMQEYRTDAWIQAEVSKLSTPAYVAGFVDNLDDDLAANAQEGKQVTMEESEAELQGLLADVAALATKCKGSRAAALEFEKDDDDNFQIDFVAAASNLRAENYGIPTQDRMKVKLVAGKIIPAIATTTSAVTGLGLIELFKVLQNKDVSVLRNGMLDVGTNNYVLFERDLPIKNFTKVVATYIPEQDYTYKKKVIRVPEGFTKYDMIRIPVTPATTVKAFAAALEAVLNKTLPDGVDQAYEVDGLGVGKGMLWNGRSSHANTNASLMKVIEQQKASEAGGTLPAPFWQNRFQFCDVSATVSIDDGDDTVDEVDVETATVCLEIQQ

[3] = molecular target: AMP-activated protein kinase, AMPK (Homo sapiens) (UniProt P54646+O43741+P54619+Q9UGJ0+Q9Y478+Q13131+Q9UGI9); experiment: AMP-dependent Kinase enzyme assay. An in vitro enzyme assay that detects ADP turnover that is directly proportional to AMPK activity. This uses naive AMPK that is activated during the assay with MK-8722; assay type: functional; conditions: 30 µM
[4] = molecular target: Sialic acid-binding Ig-like lectin 9 (Homo sapiens) (UniProt Q9Y336); experiment: Hs-Siglec9 ALPHAscreen SOP 20170721; conditions: 10 µM
Sequence of Sialic acid-binding Ig-like lectin 9 (Homo sapiens) (Q9Y336 whole entry): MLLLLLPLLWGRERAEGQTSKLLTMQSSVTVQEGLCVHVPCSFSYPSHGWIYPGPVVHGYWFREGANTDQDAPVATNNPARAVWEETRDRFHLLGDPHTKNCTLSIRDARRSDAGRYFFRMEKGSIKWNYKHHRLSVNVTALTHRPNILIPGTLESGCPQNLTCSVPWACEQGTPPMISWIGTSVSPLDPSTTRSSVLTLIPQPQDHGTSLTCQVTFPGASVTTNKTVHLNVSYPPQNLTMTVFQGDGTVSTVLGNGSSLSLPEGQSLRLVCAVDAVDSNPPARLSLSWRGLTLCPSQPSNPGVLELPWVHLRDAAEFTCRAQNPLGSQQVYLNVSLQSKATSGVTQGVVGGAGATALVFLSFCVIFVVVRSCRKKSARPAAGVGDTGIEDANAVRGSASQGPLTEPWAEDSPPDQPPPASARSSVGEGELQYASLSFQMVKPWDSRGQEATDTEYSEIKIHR

Trypanosoma cruzi = experiment: Trypanosoma cruzi phosphomannomutase and mannose-1-phosphate guanylyltransferase assay; assay type: functional; conditions: 10 µM
[5] = molecular target: T2, Arginase-2, mitochondrial (Homo sapiens) (UniProt P78540); experiment: in vitro enzyme assay to detect the production of urea directly proportional to the activity of Arginase II; assay type: functional; conditions: 33.3 µM; also: in the data most compounds retested in dose-response had high values
T2 sequence (whole entry): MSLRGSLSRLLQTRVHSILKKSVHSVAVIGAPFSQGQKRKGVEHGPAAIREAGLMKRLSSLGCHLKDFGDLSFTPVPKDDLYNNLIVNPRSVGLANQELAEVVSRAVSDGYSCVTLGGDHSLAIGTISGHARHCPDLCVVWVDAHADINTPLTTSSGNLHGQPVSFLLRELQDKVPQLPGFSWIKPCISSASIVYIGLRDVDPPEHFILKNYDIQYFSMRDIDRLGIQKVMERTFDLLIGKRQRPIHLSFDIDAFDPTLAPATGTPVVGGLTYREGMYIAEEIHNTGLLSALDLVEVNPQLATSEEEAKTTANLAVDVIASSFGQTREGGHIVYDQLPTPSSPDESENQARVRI

[6] = molecular target: T3, Proteasome subunit beta (Trypanosoma cruzi) (UniProt O96673); experiment: Trypanosoma cruzi proteasome chymotrypsin-like activity (TcProtChymo) assay.; also: in the data most compounds retested in dose-response had high values; assay type: functional; conditions: 9.37 µM
T3 sequence (whole entry): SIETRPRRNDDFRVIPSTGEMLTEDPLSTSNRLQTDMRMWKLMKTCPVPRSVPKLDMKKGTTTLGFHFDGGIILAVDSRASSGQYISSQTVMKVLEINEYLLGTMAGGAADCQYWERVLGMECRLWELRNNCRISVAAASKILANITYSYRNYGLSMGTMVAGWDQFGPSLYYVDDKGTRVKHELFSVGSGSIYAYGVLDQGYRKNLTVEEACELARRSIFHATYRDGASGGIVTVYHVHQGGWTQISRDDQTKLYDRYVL

Homo sapiens = organism: Homo sapiens; experiment: To identify inhibition of the IFN signalling (Jak-Stat) pathway via expression of an eGFP reporter gene under the control of an IFN-stimulated response element (ISRE) containing MxA promoter.; assay type: functional; conditions: 30 µM
[7] = molecular target: T4, Tyrosyl-tRNA synthetase, putative (Trypanosoma cruzi (strain CL Brener)) (UniProt Q4DSP6); experiment: Trypanosoma cruzi tyrosyl tRNA synthetase (TcYRS) _High Tyrosine SOP; assay type: functional; conditions: 30 µM; also: in the data most compounds retested in dose-response had high values
T4 sequence (whole entry): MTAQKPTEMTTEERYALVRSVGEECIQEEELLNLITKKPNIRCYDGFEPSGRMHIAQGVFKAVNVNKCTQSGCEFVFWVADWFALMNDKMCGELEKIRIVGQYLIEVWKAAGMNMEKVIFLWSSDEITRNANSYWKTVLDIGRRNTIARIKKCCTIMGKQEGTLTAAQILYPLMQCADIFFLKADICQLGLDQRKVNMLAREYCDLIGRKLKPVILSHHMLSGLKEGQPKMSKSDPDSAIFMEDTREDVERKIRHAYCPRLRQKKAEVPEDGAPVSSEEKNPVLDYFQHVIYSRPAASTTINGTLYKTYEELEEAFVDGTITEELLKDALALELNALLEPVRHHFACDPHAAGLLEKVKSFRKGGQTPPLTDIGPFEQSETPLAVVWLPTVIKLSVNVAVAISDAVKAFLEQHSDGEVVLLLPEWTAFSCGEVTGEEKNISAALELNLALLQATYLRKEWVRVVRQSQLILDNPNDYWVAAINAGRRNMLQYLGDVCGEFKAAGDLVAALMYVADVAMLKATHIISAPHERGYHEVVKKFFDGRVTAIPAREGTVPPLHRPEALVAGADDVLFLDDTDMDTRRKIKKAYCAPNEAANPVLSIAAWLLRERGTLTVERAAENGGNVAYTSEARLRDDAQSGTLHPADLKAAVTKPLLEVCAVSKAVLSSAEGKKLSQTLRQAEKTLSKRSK

[8] = molecular target: T4, Tyrosyl-tRNA synthetase, putative (Trypanosoma cruzi (strain CL Brener)); experiment: Trypanosoma cruzi tyrosyl tRNA synthetase (TcYRS) SOP; assay type: functional; conditions: 30 µM
[9] = molecular target: Chromo domain-containing protein 1 (Saccharomyces cerevisiae (strain ATCC 204508 / S288c) (Baker's yeast)) (UniProt P32657); experiment: ScCHD-1 Enzyme Inhibition Assay; assay type: functional; conditions: 30 µM; also: in the data most compounds retested in dose-response had high values
Sequence of Chromo domain-containing protein 1 (Saccharomyces cerevisiae (strain ATCC 204508 / S288c) (Baker's yeast)) (P32657 whole entry, the tested form may be a part): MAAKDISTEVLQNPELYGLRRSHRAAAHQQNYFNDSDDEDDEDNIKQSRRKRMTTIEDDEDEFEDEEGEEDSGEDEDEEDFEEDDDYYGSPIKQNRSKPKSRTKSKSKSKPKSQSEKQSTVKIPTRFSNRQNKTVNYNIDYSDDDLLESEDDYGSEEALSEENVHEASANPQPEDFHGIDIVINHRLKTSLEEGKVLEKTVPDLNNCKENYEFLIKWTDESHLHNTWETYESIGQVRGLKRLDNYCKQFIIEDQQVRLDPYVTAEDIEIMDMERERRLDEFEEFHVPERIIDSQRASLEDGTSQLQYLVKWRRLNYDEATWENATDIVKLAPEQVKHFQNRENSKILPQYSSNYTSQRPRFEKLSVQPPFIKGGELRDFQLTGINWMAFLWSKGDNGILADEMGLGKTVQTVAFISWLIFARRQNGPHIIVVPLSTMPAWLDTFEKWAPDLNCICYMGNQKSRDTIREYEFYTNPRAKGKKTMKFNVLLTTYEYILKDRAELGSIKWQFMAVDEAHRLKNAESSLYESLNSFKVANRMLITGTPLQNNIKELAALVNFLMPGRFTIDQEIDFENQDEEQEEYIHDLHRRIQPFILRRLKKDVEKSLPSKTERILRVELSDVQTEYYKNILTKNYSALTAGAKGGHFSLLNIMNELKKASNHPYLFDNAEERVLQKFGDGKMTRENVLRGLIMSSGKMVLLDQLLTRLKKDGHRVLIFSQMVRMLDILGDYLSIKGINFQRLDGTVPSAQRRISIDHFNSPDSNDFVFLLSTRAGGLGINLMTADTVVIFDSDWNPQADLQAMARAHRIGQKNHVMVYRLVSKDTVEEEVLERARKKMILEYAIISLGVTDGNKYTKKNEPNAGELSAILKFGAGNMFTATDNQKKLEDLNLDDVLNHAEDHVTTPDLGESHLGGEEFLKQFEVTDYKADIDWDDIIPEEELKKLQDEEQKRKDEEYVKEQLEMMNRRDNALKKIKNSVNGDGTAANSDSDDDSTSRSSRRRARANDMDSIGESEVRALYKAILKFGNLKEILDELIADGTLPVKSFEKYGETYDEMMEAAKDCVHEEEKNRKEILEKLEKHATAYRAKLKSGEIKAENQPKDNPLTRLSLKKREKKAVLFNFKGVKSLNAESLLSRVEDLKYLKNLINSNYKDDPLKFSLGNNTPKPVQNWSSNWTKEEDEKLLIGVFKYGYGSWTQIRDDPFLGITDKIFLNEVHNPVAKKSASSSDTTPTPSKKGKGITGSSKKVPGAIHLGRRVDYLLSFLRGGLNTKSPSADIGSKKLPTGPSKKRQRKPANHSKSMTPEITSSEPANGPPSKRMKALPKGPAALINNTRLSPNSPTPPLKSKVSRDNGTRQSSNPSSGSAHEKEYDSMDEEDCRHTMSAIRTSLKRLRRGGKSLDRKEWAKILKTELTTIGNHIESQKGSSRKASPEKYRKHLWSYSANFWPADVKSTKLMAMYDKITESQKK

Structure (SMILES) | Percent Effect [1] [%] | Percent Effect [2] [%] | Percent Effect [3] [%] | Percent Effect [4] [%] | Percent Effect (Trypanosoma cruzi) [%] | Percent Effect [5] [%] | Percent Effect [6] [%] | Percent Effect (Homo sapiens) [%] | Percent Effect [7] [%] | Percent Effect [8] [%] | Percent Effect [9] [%]
CC(=O)c1cccc(NC(=O)CN2CCCCC2C2OCCO2)c1 (stereo not given) | -5.29 | 5.41 | 1.19 | -1.14 | -2.54 | 5 | 8.37 | -2.75 | 5.94 | 11 | -4.75
CC(NC(=O)CCCOc1ccccc1Cl)c1ccncc1 (stereo not given) | -5.33 | 0 | 2.41 | 0.805 | -8.42 | -2.27 | 6.39 | 27.7 | -2.15 | 2.5 | 110
Cc1nc(C2CCCN(C(=O)CCCn3ccnc3C)C2)no1 (stereo not given) | -3.92 | -5.2 | -5.99 | -4.13 | -3.37 | 3.56 | -3.21 | 22.2 | -0.971 | -2.44 | 5.19
Cc1ccc2c(n1)N(C)CCN(C(=O)C1CC1)C2 | 1.38 | 8 | 0.651 | 2.31 | -8.69 | -54.3 | 7.69 | 12.1 | 2.08 | 17.5 | -6.8
Cc1cc(F)ccc1OC1(C(=O)O)CCN(Cc2ccncc2)CC1 | -4.32 | 16 | -6.71 | 19.8 | 3.21 | 13.5 | 11.7 | 10 | 10.4 | 21 | -4.33
Cc1cnn(C2CN(Cc3ccc4c(c3)OCCO4)C2)c1 | -0.648 | -2.67 | -8.78 | 1.34 | -2.04 | -1.56 | 19.9 | 8.06 | 8.2 | 16.1 | -8.99
CC(C)C(C)NC(=O)Nc1ccccc1CN1CCOCC1 (stereo not given) | -7.45 | 2.7 | 0.895 | 4.22 | 1.47 | 2.23 | 2.66 | -10.3 | 6.45 | 11.1 | -3.52
Cc1ccc(CN2CCc3c(C(=O)N(C)C)nn(C)c3C2)s1 | -1.04 | 8.22 | -3.87 | 6.86 | 5.95 | 0 | 18.6 | 6.25 | 8.33 | 11.1 | -4.79
Cn1cc(C2COC3(CCN(C(=O)Cn4cccn4)CC3)C2)cn1 (stereo not given) | -2.57 | 13.5 | -8.57 | -2.55 | 2.25 | 2.23 | 24 | 3.24 | 4.32 | 17.9 | 2.16
CC(=O)N1CCN(C(=O)C(C)n2cncn2)CC1 (stereo not given) | -3.75 | 8.86 | 5.62 | 3.27 | 1.13 | -1.5 | 10.3 | 1.42 | 5.21 | 12.7 | -21.9
O=C(c1coc(COc2cccc(F)c2)n1)N1CC[C@H](O)[C@@H](O)C1 | -4.21 | 2.7 | 0.202 | 8.13 | 1.93 | 3.33 | 10.2 | 7.51 | 5.82 | 9.76 | -4.67
Cc1occc1C(=O)N1CCC2(CC1)CC(c1cccnc1)C(=O)N2C (stereo not given) | -1.69 | 10.7 | -2.33 | 5.45 | -1.74 | -19.9 | 5.64 | -9.07 | 2.08 | 12.5 | -5.44
CCc1nc(C2CCCN(C(=O)c3ccc(OC(C)C)nc3)C2)no1 (stereo not given) | -8.81 | 5.2 | -0.62 | -8.98 | -3.43 | 3.16 | 1.05 | 15.9 | -0.952 | 0 | -17.8
CC(C)C(C(=O)N1CCCN(Cc2cnn(C)c2)CC1)n1cncn1 (stereo not given) | -1.34 | 0 | 2.52 | 2.77 | -5.8 | 2.76 | 7.82 | -12.4 | 1.07 | -1.24 | 2.06
CN(CCC#N)C(=O)CN1CCCC1c1ccsc1 (stereo not given) | -7.51 | 0 | -7.58 | 1.78 | -3.62 | 0.924 | -1.26 | 11.9 | -2.97 | -1.22 | 7.91
CN(C(=O)C1CSCN1S(=O)(=O)c1ccc(F)cc1)C1CC1 (stereo not given) | -6.46 | 0 | -0.918 | 1.18 | -5.57 | -2.73 | 6.27 | -19.6 | 3.23 | 11.1 | 0.714
Cc1nn(C(C)C)c(C)c1NC(=O)c1ccccc1 | -2.77 | 2.74 | -0.803 | 6.74 | 4.17 | -2.4 | 14.5 | -0.0619 | 7.29 | -3.7 | -1.66
CNC(=O)C1(CCCc2ccncc2)CCCN1 (stereo not given) | -0.846 | 12.2 | 14.6 | 0.634 | -2.96 | -2.09 | 12.3 | 1.56 | 7.53 | 22.1 | -10.5
Cc1noc(CN2CCN(Cc3cccs3)CC2)n1 | -0.284 | 15.6 | 3.17 | -3.65 | -5.24 | 4.27 | 0.845 | 22.4 | 6.8 | 19.5 | -5.19
COCc1cccc(C(=O)N2CCCCC2c2nccs2)c1 (stereo not given) | -2.42 | -2.7 | -6.81 | -4.58 | 5.75 | 2.81 | 7.75 | -4.26 | 3.45 | 3.7 | -4.87
